Calls of active or inactive are those of the source. Rule for the calls: active = hit-call score of the fitted dose curve at least 0.9, where 1 is the maximum; inactive = score below 0.9.
experiment: ATG_M_61_CIS: Attagene CIS-FACTORIAL HepG2 Assay for M61 Transcription Factor (Internal Marker) (AID 2282937); settings: HepG2 Attagene CIS-FACTORIAL M61 internal marker reporter; actives raise or lower the signal
Description: ATG_CIS is a cell-based, multiplexed-readout assay that uses HepG2, a human liver cell line, with measurements taken at 24 hours after chemical dosing in a 24-well plate.ATG_M_61_CIS is one of 52 assay component(s) measured or calculated from the ATG_CIS assay. It is designed to make measurements of mRNA induction, a form of inducible reporter, as detected with fluorescence intensity signals by Reverse transcription polymerase chain reaction (RT-PCR) and Capillary electrophoresis technology.Data from the assay component ATG_M_61_CIS was analyzed into 1 assay endpoint. This assay endpoint, ATG_M_61_CIS, was analyzed with bidirectional fitting relative to DMSO as the negative control and baseline of activity. Using a type of inducible reporter, measures of mRNA for gain or loss-of-signal activity can be used to understand the background control at the transcription factor-level as they relate to the gene . Furthermore, this assay endpoint can be referred to as a secondary readout, because this assay has produced multiple assay endpoints where this one serves a background control function. To generalize the intended target to other relatable targets, this assay endpoint is annotated to the background measurement intended target family, where the subfamily is internal marker.
Human liver HepG2 cells are transiently transfected with multiple reporter transcription units (MRTUs) in 6-well plates using FuGene 6 reagent (Roche; 3 ml FuGene/1 mg DNA). The MRTU constructs are regulated by a cis-regulating element (promoter). […] A major difference between the CIS and TRANS system is that in CIS activities of endogenous TFs are measured, whereas the TRANS assay evaluates changes in activities of exogenous, chimeric NR-Gal4 proteins. […] At the end of 24 hour incubation, total RNA was isolated using TriZol reagent (Invitrogen). The isolated RNA is then reverse-transcribed using oligo(dT) primer and Mo-MLV reverse transcriptase (Invitrogen) with DNAse I (Ambion) treatment for 30 min. The one-tenth of the produced cDNA was amplified by PCR using Taq DNA polymerase (Invitrogen) and two reporter sequence-specific primers. The PCR products were fluorescently labeled by primer extension with 6-arboxyfluorescein (6-FAM) 5'-labeled reporter sequence-specific primer (2 min at 95 C, 20 s at 68 C and 10 min at 72 C) and these products were digested with 5U of HpaI (New England Biolabs) for 2h at 37 C. The fragments were purified using Qiaquick PCR columns (Qiagen), analyzed on an ABI 3130xL genetic analyzer (Applied Biosystems) with peak positions identified by using a set of X-rhodamine (ROX)-labeled MapMarker1000 molecular weight standards (BioVentures). The raw capillary electrophoresis data was processed using Attagraph software (Attagene).

Row | Compound | outcome
1 | C=C(C)C(=O)OCCCCCCCCCCCC | inactive
2 | CCC[Si](OC)(OC)OC | inactive
3 | O=c1c(O)c(-c2ccc(O)cc2O)oc2cc(O)cc(O)c12 | inactive
4 | Cc1cc(C)n(CO)n1 | inactive
5 | CCc1occc(=O)c1O | inactive
6 | CC12CCC(CC1)C(C)(C)O2 | inactive
7 | CCCCCC(=O)OCC | inactive
8 | CCCCCCCCCCCCCC(=O)OC(C)C | inactive
9 | CC1(C)CCC[C@]2(C)[C@H]3CC(=O)O[C@]3(C)CC[C@@H]12 | inactive
10 | CC=C(C)C=CC=C(C)C | inactive
11 | N#CC1(N)CCCCC1 | inactive
12 | Fc1ccc(Br)cc1 | inactive
13 | CC(=O)OC1CCCCC1C(C)(C)C (stereo not given) | inactive
14 | Cc1c(O)cccc1O | inactive
15 | COC(=O)c1ccccc1C | inactive
16 | CC(C)C(=O)OCCOc1ccccc1 | inactive
17 | c1ccc2cnccc2c1 | inactive
18 | CCC(=O)C1CC(C(C)C)CC=C1C (stereo not given) | inactive
19 | O=C(O)CCC(=O)O | inactive
20 | CCCCCCCCC(CO)CCCCCC (stereo not given) | inactive

Row | Compound | outcome
21 | CC(=O)OCc1ccccc1 | inactive
22 | Cc1cc(C)c(C=O)c(C)c1 | inactive
23 | CCCCCCCOC(=O)c1ccc(O)cc1 | inactive
24 | CCCCNC(=S)NCCCC | inactive
25 | C=CCOC(=O)c1ccc(C(=O)OCC=C)c(C(=O)OCC=C)c1 | inactive
26 | C=CC(=O)NC(C)(C)C | inactive
27 | CCN1CCCC1=O | inactive
28 | CC1(C)CC(O)CC(C)(C)N1[O] | inactive
29 | CC1=NN(c2ccc(S(=O)(=O)O)cc2)C(=O)C1N=Nc1ccccc1 (stereo not given) | inactive
30 | C=C(C)C1CC=C(C)C(OC(C)=O)C1 (stereo not given) | inactive
31 | C1CNCCN1 | inactive
32 | CC(=O)OC(C)c1ccccc1 (stereo not given) | inactive
33 | c1ccc2sc(SSN3CCOCC3)nc2c1 | inactive
34 | CCCCCCOc1ccc(N)cc1 | inactive
35 | CC(C)CCCCCOC(=O)CS | inactive
36 | CC(C)CCOCc1ccccc1 | inactive
37 | CC1=CCC2CC1C2(C)C (stereo not given) | inactive
38 | Cc1c(C(=O)c2c[nH]n(C)c2=O)ccc(S(C)(=O)=O)c1C1=NOCC1 | inactive
39 | Cc1ccc([N+](=O)[O-])cc1N | inactive
40 | CC(CC=O)CC(C)(C)C (stereo not given) | inactive
